Reference: PubChem BioAssay (NCATS)
Inconclusive results are not listed. Active and inactive are the calls of the source. Calls come from the whole dose curve; as a rule, active = well fitted curve in the direction sought with a large enough effect; inconclusive = small, poorly fitted or top-dose-only effect, or another doubt; inactive = no such curve, though single readings can be large; an effect the other way counts as inactive or inconclusive.

What was measured:
[1] = molecular target: Voltage-gated inwardly rectifying potassium channel KCNH2 (Homo sapiens) (UniProt Q12809); assay: qHTS Assay for Small Molecule Inhibitors of the Human hERG Channel Activity (AID 588834);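 note: lower thallium flux fluorescence means stronger hERG block; nearly all actives have a fitted effect of over 50% in size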; note: potency is the fitted concentration of half-maximal effect
Outline: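 Measured: FluxOR fluorescence after thallium stimulation in U2OS cells transduced with hERG by baculovirus. Compounds pre-incubated around 10 min; medium Opti-MEM with 2% FCS. AC50 from Hill equation.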

[2] = molecular target: Luciferin 4-monooxygenase (Photinus pyralis) (UniProt P08659); assay: Biochemical firefly luciferase enzyme assay for NPC (AID 624030); note: nearly all actives have a fitted effect of over 70% in size; note: potency is the fitted concentration of half-maximal effect
Outline: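 Counter-screen for direct inhibition of the luciferase enzyme by approved-drug library compounds, run at 10 nM enzyme in 50 mM Tris acetate (final). Luminescence was read within 5 min of enzyme-buffer addition and normalized to PTC124 versus DMSO (0%).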

[3] = S16 Schwann cell viability assay (CellTiter-Glo assay) (AID 624031);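 note: cellular ATP luminescence as a viability measure; series mostly up to about 58 µM; nearly all actives have a fitted effect of over 70% in size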
Outline: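 Native S16 rat Schwann cells in DMEM/10% FBS without phenol red were incubated overnight, then exposed to compounds for 24 h at 37 °C/5% CO2. Viability was read as ATP luminescence (CellTiter-Glo), normalized to no-cell wells and DMSO (0%).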

[4] = S16 Schwann cell PMP22 intronic element firefly luciferase assay (AID 624032); note: series mostly up to about 58 µM; nearly all actives have a fitted effect of over 30% in size
Outline: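 Rat S16 Schwann cells stably carrying a PMP22 intronic element-driven Fluc reporter were seeded overnight, then exposed to compounds for 24 h at 37 °C. Luminescence was normalized to PTC124 (positive control) and DMSO (0% activity).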

Measured: Potency

Voltage-gated inwardly rectifying potassium channel KCNH2 (Homo sapiens), sequence (Q12809 whole entry, looked up): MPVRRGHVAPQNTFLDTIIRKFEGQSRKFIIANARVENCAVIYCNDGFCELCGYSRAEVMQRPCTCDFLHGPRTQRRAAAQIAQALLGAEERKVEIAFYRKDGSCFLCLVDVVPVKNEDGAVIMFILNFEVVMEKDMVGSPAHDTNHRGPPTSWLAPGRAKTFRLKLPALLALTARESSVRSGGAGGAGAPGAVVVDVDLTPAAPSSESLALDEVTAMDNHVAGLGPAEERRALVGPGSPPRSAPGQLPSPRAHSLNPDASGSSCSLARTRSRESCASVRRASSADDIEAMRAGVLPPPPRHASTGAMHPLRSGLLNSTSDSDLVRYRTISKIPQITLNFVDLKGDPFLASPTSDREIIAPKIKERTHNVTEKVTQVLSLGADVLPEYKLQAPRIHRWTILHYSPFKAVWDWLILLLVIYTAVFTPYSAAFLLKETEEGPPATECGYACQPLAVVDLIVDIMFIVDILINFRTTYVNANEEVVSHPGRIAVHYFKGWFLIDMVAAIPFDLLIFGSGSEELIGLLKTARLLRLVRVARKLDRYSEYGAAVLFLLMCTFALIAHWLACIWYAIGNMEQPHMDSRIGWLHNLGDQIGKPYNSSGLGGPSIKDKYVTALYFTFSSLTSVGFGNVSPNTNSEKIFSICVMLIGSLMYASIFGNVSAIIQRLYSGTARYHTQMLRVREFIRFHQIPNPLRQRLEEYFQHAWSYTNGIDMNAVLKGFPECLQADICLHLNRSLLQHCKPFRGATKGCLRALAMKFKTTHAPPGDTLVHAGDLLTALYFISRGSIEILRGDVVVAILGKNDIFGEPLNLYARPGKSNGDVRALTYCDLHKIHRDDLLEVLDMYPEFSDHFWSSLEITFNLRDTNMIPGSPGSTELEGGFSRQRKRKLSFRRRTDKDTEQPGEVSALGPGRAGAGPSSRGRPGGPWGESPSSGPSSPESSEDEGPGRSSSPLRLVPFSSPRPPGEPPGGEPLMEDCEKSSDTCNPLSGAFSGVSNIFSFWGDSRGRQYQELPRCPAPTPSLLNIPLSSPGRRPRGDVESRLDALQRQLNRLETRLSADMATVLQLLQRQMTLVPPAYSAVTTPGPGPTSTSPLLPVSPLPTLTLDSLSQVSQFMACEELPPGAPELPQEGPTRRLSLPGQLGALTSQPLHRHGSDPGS
Luciferin 4-monooxygenase (Photinus pyralis), sequence (P08659 whole entry, looked up): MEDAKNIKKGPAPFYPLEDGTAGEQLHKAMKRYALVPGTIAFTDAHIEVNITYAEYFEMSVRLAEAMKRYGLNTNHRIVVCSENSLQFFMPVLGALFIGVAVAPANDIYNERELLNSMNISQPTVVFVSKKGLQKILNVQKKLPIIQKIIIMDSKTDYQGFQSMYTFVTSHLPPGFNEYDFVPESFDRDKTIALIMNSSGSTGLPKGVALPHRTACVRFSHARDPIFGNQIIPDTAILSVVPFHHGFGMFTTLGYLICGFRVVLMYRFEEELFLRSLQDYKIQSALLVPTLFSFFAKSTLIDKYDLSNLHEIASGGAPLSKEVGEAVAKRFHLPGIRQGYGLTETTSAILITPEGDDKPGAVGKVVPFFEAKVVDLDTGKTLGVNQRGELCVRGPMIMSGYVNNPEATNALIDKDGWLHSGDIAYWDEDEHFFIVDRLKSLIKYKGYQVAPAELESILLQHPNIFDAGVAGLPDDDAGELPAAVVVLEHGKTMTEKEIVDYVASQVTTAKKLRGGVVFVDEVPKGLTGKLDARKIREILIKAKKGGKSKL

COC(=O)[C@@H](N)CS
inactive: [1] | [2] | [3]

O=C(O)[C@H]1CN(C/C=C/P(=O)(O)O)CCN1
inactive: [1] | [2] | [3] | [4]

CN(C)C(=O)CCSC(SCCC(=O)O)c1cccc(/C=C/c2ccc3ccc(Cl)cc3n2)c1 (configuration not stated)
active: [2] 2870 nM
inactive: [1]

O=S(=O)(O)CCCS(=O)(=O)O
inactive: [1] | [2] | [3] | [4]

O=C(O)C1=C(CSc2nnnn2CS(=O)(=O)O)CS[C@@H]2[C@H](NC(=O)[C@H](O)c3ccccc3)C(=O)N12
inactive: [1] | [2] | [3]

FC(F)OC(Cl)C(F)(F)F (configuration not stated)
inactive: [1] | [2] | [3] | [4]

NC(=O)[C@H]1O[C@@H](O)[C@H](O)[C@@H](O)[C@@H]1O
inactive: [1] | [2] | [3] | [4]

O=C(CCCN1CCC(C(=O)c2ccc(F)cc2)CC1)c1ccc(F)cc1
inactive: [2] | [3] | [4]
active: [1] 89.1 nM

CC(C)=CCC/C(C)=C/CC/C(C)=C/CC/C=C(\C)CC/C=C(\C)CCC=C(C)C
inactive: [1] | [2] | [3] | [4]

CC(C)c1ncc([N+](=O)[O-])n1C
inactive: [1] | [2] | [3] | [4]

O[C@@H]([C@H](O)[C@H](O)CBr)[C@H](O)CBr
inactive: [1] | [2] | [3]

O=C(CCCCCCCCCCCCC1CCCC1)Nc1ccc(S(=O)(=O)c2ccc(NC(=O)CCCCCCCCCCCCC3CCCC3)cc2)cc1
inactive: [1] | [2] | [3] | [4]

NCC[C@H](O)C(=O)N[C@@H]1C[C@H](N)[C@@H](O[C@H]2O[C@H](CN)CC[C@H]2N)[C@H](O)[C@H]1O[C@H]1O[C@H](CO)[C@@H](O)[C@H](N)[C@H]1O
inactive: [1] | [2] | [3] | [4]
